Pf Dd2 inh = blocks in vitro growth of P. falciparum Dd2 | P. falciparum Dd2 growth, SYBR Green, 72 h | 120,000 compounds, 4.3% hits | Potency, µM (series often up to 28.9 µM), for inactives: at the top dose activity, negative = inhibition, most hits filed as inhibitors | AID 1347417; active = well fitted inhibition curve with a large enough effect;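 also: plate controls were DMSO vehicle for no effect and reference drug for full effect; nearly all actives have a fitted effect of over 65% in size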
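Infected erythrocytes (Dd2, 0.3% parasitemia, 2.5% hematocrit final) are added to compound in RPMI-1640/Albumax II medium, grown 72 h at 37C in low oxygen, then lysed with saponin/Triton-X containing SYBR Green and read by fluorescence.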
The depositor's hits bear a star; i = inactive; [ ] = dose if it differs, or a comment. Shown is part of a subset that was picked to be rich in hits. Potency is read from the fitted curve at half-maximal effect.

SMILES	Pf Dd2 inh
CCOc1ccccc1CN1CCc2nc(N3CCOCC3)[nH]c(=O)c2CC1	25%[5.79 µM]
Cc1noc([C@@H]2CN(C3CCCC3)C[C@H]2CO)n1	-16%
CCc1noc(-c2cn(C3CCN(C(=O)c4cc(C5CC5)[nH]n4)C3)nn2)n1 (configuration not stated)	-2%
Cc1cccc(CN2CCCOCCNC(=O)[C@@H]3CCCC[C@@H]32)c1	i
CCOc1ccccc1C1C(C(=O)Nc2ccccc2)=C(C)Nc2nc(-c3ccccc3)nn21 (configuration not stated)	-19%
C[C@]1(CO)[C@H]2Cc3sc(-c4ccccc4)nc3[C@@H](CC(=O)N3CCOCC3)[C@]2(C)CC[C@H]1O	i
Cc1cccc(CC(=O)N2CCC3(CCCCO3)CC2)c1	-1%
O=C(c1ccccc1)N1CCOCC12CCN(Cc1ccc3[nH]ccc3c1)CC2	-7%[44.1 µM]
CC(C)C(=O)N1C[C@@H](Oc2ccccc2)C[C@@H]1C(=O)N1CCOCC1	-26%
COc1cc(C)ccc1S(=O)(=O)NCC1CNCCOC1 (configuration not stated)	-2%
CC1Oc2ccc(NC(=O)c3ccc([N+](=O)[O-])cc3)cc2CN(Cc2ccccc2F)C1=O (configuration not stated)	i
Cc1sc2cc(C(=O)NCCN3CCOCC3)[nH]c2c1CN1CCCCC1	i
CS(=O)(=O)c1ncc(N(Cc2ccco2)Cc2ccco2)c(C(=O)Nc2ccccc2Br)n1	-19%
Cc1ccccc1C(=O)Nc1sc2c(c1C(=O)NCc1ccco1)CCC(C(C)(C)C)C2 (configuration not stated)	11µM*
CN1CC(=O)N(C2CCC2)Cc2c1ncnc2N1CCc2ccccc2C1	-22%
N[C@@H]1CC[C@@H]1NC(=O)c1ccccc1-c1nc(-c2ccccc2)no1	-18%
CN1C[C@@H](NC(=O)c2cccnc2)C[C@H]1c1nc(-c2cccnc2)no1	2%[44.1 µM]
COc1ccc2nc([C@H]3CCN(CCCc4ccccc4)C3)[nH]c2c1	11µM*
CCCCn1cc(S(=O)(=O)c2cc(C)ccc2C)c(=O)c2cc(F)c(N3CCC(C)CC3)cc21	46%
COc1cccc(CN2CCCCCNC(=O)[C@@H]3CCC[C@@H]32)c1OC	-32%
COCCN1C(=O)c2ccccc2C(C(=O)Nc2cc(Cl)ccc2OC)C12CCCC2 (configuration not stated)	-20%
O=C(NCCN1CCCCC1)C1CCc2ncc(-c3ccsc3)n2C1 (configuration not stated)	-15%
Cc1cccc(-n2ncc(C(=O)N3CCN(Cc4ccccc4)CC3)c2C2CCN(C(=O)OC(C)(C)C)CC2)c1	7.9µM*
Cc1cccc(-n2cc(CN3CCCC(C)(O)C3)c(-c3cccc(F)c3)n2)c1 (configuration not stated)	8.9µM*
CC1CCc2nc(NC(=O)Cc3ccc(Cl)cc3)sc2C1 (configuration not stated)	84%
SMILES	Pf Dd2 inh
CN(C)C[C@H]1O[C@@H](CO)[C@@H](O)[C@H]1N1CCN(c2cccc(C(F)(F)F)c2)CC1	i
CC(=O)C1=C(c2ccc(Cl)c(Cl)c2)N(C(C)=O)n2c(nnc2-c2ccccc2)S1	35%
COC[C@@H]1[C@H](C(=O)Nc2ccc(N3CCOCC3)cc2)CCC(=O)N1C	i
CC(=O)c1cccc(NC(=O)Nc2cc3c(cc2N2CCCC2)n(C)c(=O)n3C)c1	i
Cc1nnc2ccc(NCc3ccc(F)cc3)nn12	-9%
COc1ccc(CNC(=O)Cn2c(N3CCc4ccccc4C3)nc(C)cc2=O)cc1	8.9µM*
Cc1noc(C)c1-c1cc(-c2ccc3c(c2)C(=O)NC3)cn2cncc12	i
COc1ccc(CCN2CCC(CN(C)C(=O)C3CCCCO3)CC2)cc1 (configuration not stated)	-11%
COc1ccc(CCNC(=O)c2ccc3c(c2)N(Cc2ccccc2)C(=O)c2ccccc2S3=O)cc1OC (configuration not stated)	i
CC(=O)N1CCCC(c2nc(-c3ccc4nc[nH]c4c3)no2)C1 (configuration not stated)	14%
COc1cccc(CN2C(=O)OC3(CCN(C(C)=O)CC3)C2(C)c2cccnc2)c1 (configuration not stated)	-6%[44.1 µM]
CCC(=O)N1CCc2cc(Br)cc(S(=O)(=O)N3CCCC(C(=O)Nc4ccc(CC)cc4)C3)c21 (configuration not stated)	i
COc1ccc(OC2CN(Cc3cccc4ccccc34)C2)cc1	7%
Cc1ccc(C(=O)N2CCC3(CC2)NC(=O)N(c2ccccc2)N3)cc1C	-3%
COc1ccccc1C(=O)Nc1ccc2nc(SCC(=O)N(C)c3ccccc3)sc2c1	8.9µM*
Cn1ncc2c(C(=O)N3CCOCC3)cc(-c3ccc(Cl)nc3)nc21	-5%
CCOC(=O)c1ccc(N2C(=O)c3[nH]nc(-c4ccc(OCC)cc4)c3C2c2ccc(OC)cc2OC)cc1 (configuration not stated)	7.9µM*
O=[S+]1([O-])NC2(CCN(Cc3ccsc3)CC2)COc2ccccc21	-16%
Cc1ccc(S(=O)(=O)Cc2noc([C@@H]3C[C@@H](O)CN3CC3CCCCC3)n2)cc1	i
CC1=C[C@@H](CO)[C@H](C(C)C)C[C@H]1Cc1nnc(-c2ccc(N(C)C)cc2)o1	2µM*
Cc1ncccc1C(=O)N1CC(Oc2ccccc2-c2nc(-c3ccccc3)no2)C1	11µM*
CC1(c2ccccc2)N(Cc2ccccc2)C(=O)OC12CCN(C(=O)COc1ccccc1)CC2 (configuration not stated)	-17%
COc1ccc(C(=O)N2CCC(n3cc(-c4nc(-c5ccccc5)no4)nn3)CC2)cc1	1.3µM*
O=C(NCc1ccccc1)c1ccc2oc(=O)n(Cc3ccccc3)c2c1	0%
C[S+](=O)([O-])CCn1ncc2cc(OCc3cccc(-c4ccccc4O)c3)ccc21	7.9µM*
SMILES	Pf Dd2 inh
COCCNc1ncccc1-c1noc([C@@H]2CCCN2Cc2cc(OC)c(OC)c(OC)c2)n1	-1%
COc1ccc(CN2C(=O)[C@@H]3C[C@@H](CN3Cc3ccccc3Cl)Oc3ccccc32)cc1	-40%
c1ccc(CCc2noc(-c3ccc(N4CCCOCC4)nc3)n2)cc1	-25%
Cn1cccc1CNC(=O)Cn1nc2c(cc1=O)CCCC2	10%
CCn1c(=O)n(-c2ccc3c(c2)OCO3)c2nc(-c3cccc(OC)c3OC)nc(C(N)=O)c21	6%
COc1ccc(C(=O)N2CCCC(c3nc(-c4ccccc4)no3)CCNC(=O)CC2)c(OC)n1 (configuration not stated)	11µM*
COc1ccccc1C(=O)N1CCC2(CC1)CN(c1ncccn1)CC2CO (configuration not stated)	-6%
CCOCC(=O)N1C[C@@H](Oc2ccccc2)C[C@H]1C(=O)N1CCOCC1	14%
Cc1ccsc1C(=O)N1CCOc2ccc(CN3CCc4ccccc4C3)cc2C1	7.9µM*
CCN1c2cc(C(=O)NCc3ccc(F)cc3)ccc2C(=O)N2CCCCCC21 (configuration not stated)	i
OC[C@@H](O)CNc1nccc(C2(c3ccccc3Cl)CCNCC2)n1	25%
O=S(=O)(c1cccnc1)N1CCC(N2CC(OCC3CC3)C23CCOCC3)CC1 (configuration not stated)	i
CCc1nc2c(c(-c3ccc(OC)cc3)n1)CN([S+](=O)([O-])c1cccc(C(F)(F)F)c1)CC2	-8%
CS(=O)(=O)N1CCCN(C(=O)Nc2ccccc2)CCNC(=O)CC1c1ccccc1 (configuration not stated)	-7%
Cc1noc(C2CCCN2C(=O)c2cccc(CC3CCNCC3)c2)n1 (configuration not stated)	-10%
CC(C)c1nc2c(c(-c3ccc(O)cc3)n1)CN(C(=O)C1CCCC1)CC2	i
CCOc1ccc(-c2nc(C3CC(=O)N(c4ccc(F)c(Cl)c4)C3)no2)cc1 (configuration not stated)	20%
